# Data reported in PubChem BioAssay (NCI).
# The panel holds about 79,000 compounds, 15% with a hit somewhere; the sample as a whole holds those more often. Activity calls are given as the source filed them. No stated cut-off is given here; in the data, active means growth inhibition above about 70%; inactive means the rest.
# Experiment: NCI Yeast Anticancer Drug Screen. Data for the mec2-1 strain (AID 157)
# Conditions: S. cerevisiae mec2-1 strain, at 50.0 µM (retest, dose inferred, filed as 5.0), active compounds read high
# How it was run: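 Cells of the genetically defined mec2-1 yeast strain are incubated with test compound. Inhibition of growth is calculated against vehicle-treated controls.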
row,SMILES,growth inhibition
1,Cc1ccccc1Sc1ccccc1[N+](=O)[O-],5% (inactive)
2,Nc1nc(-c2ccc3c(c2)Sc2ccccc2O3)cs1,100% (active)
3,CC(C)(C)C1CCC2c3c([nH]c4ccccc34)C3C(=O)N(c4ccc(C(=O)O)cc4)C(=O)C3C2C1 (stereo not given),99% (active)
4,CCC[CH2][Sn]([CH2]CCC)([O]N(C)C(=O)c1ccc(Br)cc1)[O]N(C)C(=O)c1ccc(Br)cc1,99% (active)
5,COC(=O)c1ccc([N+](=O)[O-])o1,38% (inactive)
6,O=C(OC1=C(Br)C(=O)c2ccccc2C1=O)c1ccccc1,99% (active)
7,O=C(O)C/C(=C\c1ccco1)C(=O)O,-9% (inactive)
8,N#C/C(=C/c1ccc([N+](=O)[O-])o1)c1ccccc1,-7% (inactive)
9,CCN(CC)CCOc1ccc(C=C2c3ccccc3-c3ccccc32)cc1,99% (active)
10,Nc1ncnc(N2CCOCC2)c1N,0% (inactive)
11,Cc1cc(Cl)ccc1N1C(=O)C(=O)C(c2nc3ccccc3o2)C(=O)C1=O,99% (active)
12,Cc1nc2c(Cl)nc(Cl)nc2s1,98% (active)
13,CC1=NOC(=O)/C1=C/c1ccc(Cl)c(Cl)c1,20% (inactive)
14,CN(CCC(=O)/C(=C\c1ccc(Cl)cc1)c1ccccc1)Cc1ccccc1,99% (active)
15,C(=N\N=C\c1ccc2c(c1)OCO2)/c1ccc2c(c1)OCO2,2% (inactive)
16,Clc1ccc(CSc2ncnc3c2ncn3C2CCCCO2)cc1 (stereo not given),96% (active)
17,CC(=O)OC/C=C/CCCOC(C)=O,-17% (inactive)
18,CCCCCCCCCCOC(=O)c1cccnc1,52% (inactive)
19,Cc1ccc2c(c1)C1(SCC(=O)N1c1ccc(Cl)cc1)C(=O)N2 (stereo not given),36% (inactive)
20,Oc1ccc(C2CCc3ccccc32)cc1 (stereo not given),98% (active)

row,SMILES,growth inhibition
1,[O-][N+]1=C2CCC/C(=N/O)C2(O)C2CCCCC21N1CCOCC1 (stereo not given),19% (inactive)
2,CCCCN(c1ccccc1)c1ncnc2c1ncn2C,86% (active)
3,Cc1cc(C)nc(/C=C/c2ccccc2)c1,7% (inactive)
4,CCCCN(C)N=Nc1c(C(N)=O)n[nH]c1C(C)C,21% (inactive)
5,O=C1C(Cl)=C(Cl)C(=O)C2=C1CC(Cl)C(Cl)C2 (stereo not given),99% (active)
6,O=C1Oc2ccccc2C(=O)/C1=C/N1C(=O)/C(=C/c2ccc3c(c2)OCO3)SC1=S,78% (active)
7,O=C(/C=C/c1ccc(O)cc1)c1cc(Cl)ccc1O,97% (active)
8,CCCC(C(=O)OCCNC1CCCCC1)c1ccccc1 (stereo not given),14% (inactive)
9,c1ccc2cc3c(cc2c1)Nc1c2ccccc2nc2cccc-3c12,57% (inactive)
10,CCCC1CCCC1(CC(=O)c1ccccc1)C(=O)O (stereo not given),46% (inactive)
11,COc1ccc(CCN2C(=O)C(=O)N(C3CCCCC3)C2=O)cc1OC,0% (inactive)
12,COC(C(=O)O)c1ccccc1 (stereo not given),-3% (inactive)
13,CCCCCCCCC(=O)NCCCNCCCNC(=O)CCCCCCCC,-18% (inactive)
14,C[Si](C)(CCC(=O)O)O[Si](C)(C)CCC(=O)O,92% (active)
15,Cc1c2cc[n+](C)cc2c(C)c2c1[nH]c1ccc(Cl)cc12,99% (active)
16,O=[N+]([O-])c1ccc(C2=Nn3c(nnc3-c3ccc(Cl)cc3)SC2)o1,44% (inactive)
17,CCCCCCCCCCN(CCCCCCCCCC)CC(O)c1cc(-c2ccccc2)nc2ccccc12 (stereo not given),34% (inactive)
18,O=C(c1ccccc1)C(c1ccccc1)C1(O)C(=O)Nc2c(Cl)cc(Cl)cc21 (stereo not given),-6% (inactive)
19,COC(=S)S,0% (inactive)
20,CC/C(=C(\CC)c1ccc(O)c(CN(CC)CC)c1)c1ccc(OC)cc1,62% (inactive)
